In the supplement of paper PMC12339681:
Counter-ions that a name gives are not always drawn.

tested on: PBMC-derived induced microglia-like cells (piMGLC); assay: synaptosome phagocytic index relative to DMSO control (fraction of DMSO); higher = more phagocytosis; settings: concentration: 10 uM (2 uM for compounds listed in Table S2); pretreatment time: 24 h; assay time: 3 h

SMILES | synaptosome phagocytic index
CNNCc1ccc(C(=O)NC(C)C)cc1 [Procarbazine_(Hydrochloride)] | 1.1
COC(=O)/C=C/c1ccc(O)c(OC)c1 [Ferulic_acid_methyl_ester] | 0.783
C[C@@H]1O[C@@H]1P(=O)(O)O [Fosfomycin_(sodium)] | 1.11
Cc1cn([C@H]2C=C[C@@H](CO)O2)c(=O)[nH]c1=O [Stavudine] | 0.555
COc1ccc2[nH]cc(CCNC(C)=O)c2c1 [Melatonin] | 0.577
Clc1cccc(CN=C2Nc3ccccc3NC23CCNCC3)c1 [Liproxstatin-1] | 1.31
OCCOCCN1CCN(C(c2ccccc2)c2ccc(Cl)cc2)CC1 (stereo unspecified) [Hydroxyzine_(dihydrochloride)] | 0.957
CS(=O)(=O)c1ccc(C2=C(c3ccccc3)C(=O)OC2)cc1 [Rofecoxib] | 1.08
CCC1(C)CC(=O)NC1=O (stereo unspecified) [Ethosuximide] | 0.869
CCC(C)C(N)C(=O)NCCN1CCOCC1 (stereo unspecified) [LM11A-31_(dihydrochloride)] | 0.844
CN1C2CCCC1CC(NC(=O)c1nn(C)c3ccccc13)C2 (stereo unspecified) [Granisetron_(Hydrochloride)] | 0.891
CN(C)CC(c1ccc(O)cc1)C1(O)CCCCC1 (stereo unspecified) [Desvenlafaxine_(succinate_hydrate)] | 1.11
Cc1ccc(C(=O)NCCCCCC(=O)Nc2ccccc2N)cc1 | 0.694
CN1C(C(=O)Nc2ccccn2)=C(O)c2ccccc2S1(=O)=O [Piroxicam] | 0.661
NC(=O)OCC(COC(N)=O)c1ccccc1 [Felbamate] | 0.618
CCN(CC)C(=S)SSC(=S)N(CC)CC [Disulfiram] | 0.784
COC(=O)/C=C/C(=O)OC [Dimethyl_fumarate] | 0.706
COc1cn(-c2ccc(-n3cccn3)cc2F)nc(-c2ccnn2-c2ccccc2)c1=O [Balipodect] | 0.835
Cc1ccsc1C(=CCCN1CCC[C@@H](C(=O)O)C1)c1sccc1C [Tiagabine_(hydrochloride)] | 1.28
CO/N=C(\C(=O)N[C@@H]1C(=O)N2C(C(=O)O)=C(C[N+]3(C)CCCC3)CS[C@H]12)c1csc(N)n1 [Cefepime_(Dihydrochloride_Monohydrate)] | 0.597
CN1C(=O)C(Cc2c[nH]c3ccccc23)NC1=S (stereo unspecified) [Necrostatin-1] | 0.88
